Test results as given in PubChem BioAssay.
Values joined by “and” are separate entries in the source; they are usually repeats but may differ in a detail not shown here. Equal entries are not always repeated. Records with an inconclusive call do not appear. The source holds several records for some structures; these can differ, active in one and inactive in another. Active and inactive are the calls of the source.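 Rule for the calls, unless noted: active = normalized viability below 100% at a tested concentration; inactive = the rest.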

What was measured:
[1] = P. berghei load reduction in hepatocytes – cell-based, HepG2, luciferase luminescence, HepG2 viability, primary screen (AID 624349; in the data active = parasite load remaining mostly below about 12%, no sharp cut-off; inactive = mostly above about 10%;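 note: 100% = mean of DMSO negative control wells on the same plate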); conditions: P. berghei liver stage in HepG2, luciferase luminescence, concentration not given here; parasite load remaining: stronger effect = lower value; viability: measured here: HepG2 viability without parasites
[2] = system: Hepatitis C virus NS3 helicase; test: blockers of NS3h binding to ssDNA – biochemical, fluorescence polarization, LOPAC1280 library, primary screen (AID 687035; in the data active = inhibition above about 37%); conditions: Purified HCV NS3 helicase, Cy5-dT15 ssDNA binding fluorescence polarization; stronger effect = higher value; concentration not given here
[3] = compounds altering Cy5-DNA-NS3h complex signal – biochemical, LOPAC1280, artefact control for HCV NS3 helicase inhibitor project (AID 687037; call rule not given here); conditions: Cy5-DNA-NS3h complex fluorescence interference counterscreen
[4] = system: Aerobactin synthetase IucA (Klebsiella pneumoniae); test: inhibition of K. pneumoniae IucA enzyme – biochemical, Tocris library, absorbance (AID 1345561; call rule not given here;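 note: 100% = enzyme without compound and 0% = no enzyme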); conditions: purified IucA enzyme assay, absorbance (OD) read-out; stronger effect = lower value;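 tested at 8 µM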
[5] = viability loss in pontine glioma line – cell-based, SU-DIPG-XVII, MIPE5.0, CellTiter-Glo, qHTS, dose response (AID 1347060; cut-off not given, nearly all actives have AC50 up to about 26 µM); conditions: CellTiter-Glo ATP luminescence
[6] = viability loss in pontine glioma line – cell-based, SU-DIPG-XIII, MIPE5.0, CellTiter-Glo, qHTS, dose response (AID 1347064; cut-off not given, nearly all actives have AC50 up to about 23 µM); conditions: CellTiter-Glo ATP luminescence
[7] = viability loss in pontine glioma line – cell-based, SU-DIPG-XXV, MIPE5.0, CellTiter-Glo, qHTS, dose response (AID 1347065; cut-off not given, nearly all actives have AC50 up to about 26 µM;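 note: cells exposed to compound for 48 hours before ATP readout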); conditions: CellTiter-Glo ATP luminescence
[8] = growth inhibition of DIPG cells – cell-based, MIPE5.0 library, qHTS (AID 1347068; cut-off not given, nearly all actives have IC50 up to about 30 µM); conditions: SU-DIPG-XXV viability
[9] = viability loss with induced miR-34 in A549 – imaging, A549 dox-inducible miR-34, nuclei and caspase counts, primary screen (AID 1347080;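 active = compounds whose cell count with miR-34 switched on is under 0.7 times the count with it off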); conditions: A549 miR-34 inducible, Hoechst nuclei count, 48 h
[10] = galactose survival enhancers in mitochondrial complex I cybrids – cell-based, galactose medium, ATP luminescence, primary screen (AID 1645843;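 active = z-score of at least 1.8 in each of two replicates, scored against plate mean and spread of sample wells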;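 note: positive z means more ATP and so rescue of galactose-driven cybrid death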); conditions: complex I mutant cybrid cells, 72 h, stronger effect = higher value
[11] = viability loss in pontine glioma line – cell-based, SU-DIPG-XIII, MIPE4.0, CellTiter-Glo, qHTS, dose response (AID 1347061; cut-off not given, nearly all actives have AC50 up to about 37 µM;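 note: cells exposed to compound for 48 hours before readout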); conditions: CellTiter-Glo ATP luminescence
[12] = viability loss in pontine glioma line – cell-based, JHH-DIPG-1, MIPE4.0, CellTiter-Glo, qHTS, dose response (AID 1347062; cut-off not given, nearly all actives have AC50 up to about 27 µM); conditions: JHH-DIPG-1 viability, CellTiter-Glo ATP luminescence
[13] = viability loss in pontine glioma line – cell-based, SU-DIPG-IV, MIPE4.0, CellTiter-Glo, qHTS, dose response (AID 1347063; cut-off not given, nearly all actives have AC50 up to about 30 µM;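 note: compound exposure lasted 48 hours before the viability readout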); conditions: CellTiter-Glo ATP luminescence
[14] = JHH-DIPG-1 glioma cell viability, MIPE5.0 library, CellTiter-Glo luminescence, qHTS (AID 1347067; cut-off not given, nearly all actives have AC50 up to about 26 µM;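 note: cells exposed to compound for 48 hours before readout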); conditions: JHH-DIPG-1 glioma viability, CellTiter-Glo ATP luminescence
[15] = growth inhibition of DIPG cells – cell-based, MIPE4.0 library, CellTiter-Glo luminescence, qHTS (AID 1347066; cut-off not given, nearly all actives have AC50 up to about 30 µM;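 note: cells exposed to compound for 48 hours before readout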); conditions: SU-DIPG-VI viability, CellTiter-Glo ATP luminescence
[16] = compounds altering HSF1 focus formation in cells – imaging, Selleck Cancer Library (AID 1347162; in the data active = plate-normalised HSF1 focus index below about 0.46); conditions: human cells, HSF1 nuclear foci imaging, at 10 µM; SSMD: measured here: HSF1 foci SSMD mean; cell count: measured here: cell number; plate-normalised HSF1 focus index: stronger effect = lower value
[17] = drug combination growth inhibition, ovarian cancer – cell-based, oncology-focused library, rucaparib conditional, profiling panel (AID 1508598); conditions: patient-derived ovarian cancer cells, CellTiter-Glo viability, 144 h, stronger effect = lower value
[18] = stronger effect = lower value, cell number ratio, induced over uninduced
[19] = measured here: relative caspase fold change +Dox/-Dox
[20] = measured here: total cells with miR-34 induction, stronger effect = lower value
[21] = measured here: total cells without miR-34 induction

COc1cc(SC)ccc1C(=O)N1CCC(Cc2ccccc2)CC1
parasite load remaining [1]: 38.9% (inactive) | viability [1]: 67% | inhibition [2]: 1% (inactive) | fluorescence ratio (interference) [3]: 1 (inactive) | remaining activity [4]: 78.3% (inactive) | outcome [5]: inactive | outcome [6]: inactive | outcome [7]: inactive | outcome [8]: inactive | fold change [9, 18]: 1.03 (inactive) and 0.864 (inactive) | fold change [9, 19]: 0.962 and 1.6 | cell count [9, 20]: 7280 and 6350 | cell count [9, 21]: 7040 and 7350 | z-score [10]: -0.91 (inactive) and -0.635 (inactive)

Nc1ncnc2c1ncn2[C@@H]1O[C@H](CO)C[C@H]1O
remaining activity [4]: 110% (inactive) | outcome [11]: inactive | outcome [12]: inactive | outcome [13]: inactive | outcome [14]: inactive | outcome [8]: inactive | fold change [9, 18]: 0.951 (inactive) | fold change [9, 19]: 1.64 | cell count [9, 20]: 9150 | cell count [9, 21]: 9630 | z-score [10]: -0.55 (inactive)

C=CCc1cccc(/C=N/NC(=O)CN2CCN(Cc3ccccc3)CC2)c1O
remaining activity [4]: 83.1% (inactive) | AC50 [15]: 16.6 µM (active) | fold change [9, 18]: 1.09 (inactive) and 0.918 (inactive) and 0.982 (inactive) | fold change [9, 19]: 0.357 and 1.59 and 1.69 | cell count [9, 20]: 2970 and 4320 and 3830 | cell count [9, 21]: 2740 and 4710 and 3900 | SSMD [16]: 3.11 | cell count [16]: 7490 | plate-normalised HSF1 focus index [16]: 1.19 (inactive) | z-score [10]: -1.15 (inactive) and -0.59 (inactive)

Cc1ccc(S(=O)(=O)/C=C/C#N)cc1
parasite load remaining [1]: 28.8% (inactive) | viability [1]: 155% | inhibition [2]: 0% (inactive) | fluorescence ratio (interference) [3]: 1 (inactive) | remaining activity [4]: 118% (inactive) | fold change [9, 18]: 1.22 (inactive) and 0.866 (inactive) and 0.568 (active) | fold change [9, 19]: 0.97 and 2.14 and 4.02 | cell count [9, 20]: 1120 and 1020 and 904 | cell count [9, 21]: 923 and 1180 and 1590 | SSMD [16]: -10.4 | cell count [16]: 6840 | plate-normalised HSF1 focus index [16]: 0.628 (inactive) | viability ([17]; at 0.000305 µM, OCI-C5x cells, with rucaparib 10 µM, 100% = cells with rucaparib alone): 105% (inactive) | viability ([17]; at 0.000305 µM, OCI-C5x cells, without rucaparib): 97.6% (active) | viability ([17]; at 0.000305 µM, OCI-P5x cells, with rucaparib 20 µM, 100% = cells with rucaparib alone): 97.8% (active) | viability ([17]; at 0.000305 µM, OCI-P5x cells, without rucaparib): 102% (inactive) | viability ([17]; at 0.00122 µM, OCI-C5x cells, with rucaparib 10 µM, 100% = cells with rucaparib alone): 116% (inactive) | viability ([17]; at 0.00122 µM, OCI-C5x cells, without rucaparib): 111% (inactive) | viability ([17]; at 0.00122 µM, OCI-P5x cells, with rucaparib 20 µM, 100% = cells with rucaparib alone): 98.6% (active) | viability ([17]; at 0.00122 µM, OCI-P5x cells, without rucaparib): 106% (inactive) | viability ([17]; at 0.00488 µM, OCI-C5x cells, with rucaparib 10 µM, 100% = cells with rucaparib alone): 116% (inactive) | viability ([17]; at 0.00488 µM, OCI-C5x cells, without rucaparib): 123% (inactive) | viability ([17]; at 0.00488 µM, OCI-P5x cells, with rucaparib 20 µM, 100% = cells with rucaparib alone): 94.4% (active) | viability ([17]; at 0.00488 µM, OCI-P5x cells, without rucaparib): 105% (inactive) | viability ([17]; at 0.0195 µM, OCI-C5x cells, with rucaparib 10 µM, 100% = cells with rucaparib alone): 115% (inactive) | viability ([17]; at 0.0195 µM, OCI-C5x cells, without rucaparib): 117% (inactive) | viability ([17]; at 0.0195 µM, OCI-P5x cells, with rucaparib 20 µM, 100% = cells with rucaparib alone): 95.6% (active) | viability ([17]; at 0.0195 µM, OCI-P5x cells, without rucaparib): 106% (inactive) | viability ([17]; at 0.0781 µM, OCI-C5x cells, with rucaparib 10 µM, 100% = cells with rucaparib alone): 115% (inactive) | viability ([17]; at 0.0781 µM, OCI-C5x cells, without rucaparib): 109% (inactive) | viability ([17]; at 0.0781 µM, OCI-P5x cells, with rucaparib 20 µM, 100% = cells with rucaparib alone): 86.5% (active) | viability ([17]; at 0.0781 µM, OCI-P5x cells, without rucaparib): 102% (inactive) | viability ([17]; at 0.313 µM, OCI-C5x cells, with rucaparib 10 µM, 100% = cells with rucaparib alone): 115% (inactive) | viability ([17]; at 0.313 µM, OCI-C5x cells, without rucaparib): 116% (inactive) | viability ([17]; at 0.313 µM, OCI-P5x cells, with rucaparib 20 µM, 100% = cells with rucaparib alone): 90.2% (active) | viability ([17]; at 0.313 µM, OCI-P5x cells, without rucaparib): 94.8% (active) | viability ([17]; at 1.25 µM, OCI-C5x cells, with rucaparib 10 µM, 100% = cells with rucaparib alone): 122% (inactive) | viability ([17]; at 1.25 µM, OCI-C5x cells, without rucaparib): 112% (inactive) | viability ([17]; at 1.25 µM, OCI-P5x cells, with rucaparib 20 µM, 100% = cells with rucaparib alone): 83.8% (active) | viability ([17]; at 1.25 µM, OCI-P5x cells, without rucaparib): 81.1% (active) | viability ([17]; at 5 µM, OCI-C5x cells, with rucaparib 10 µM, 100% = cells with rucaparib alone): 3.86% (active) | viability ([17]; at 5 µM, OCI-C5x cells, without rucaparib): 4.91% (active) | viability ([17]; at 5 µM, OCI-P5x cells, with rucaparib 20 µM, 100% = cells with rucaparib alone): 26.6% (active) | viability ([17]; at 5 µM, OCI-P5x cells, without rucaparib): 2.37% (active) | z-score [10]: -1.38 (inactive) and -1.04 (inactive)

O=Nc1c(-c2c(O)[nH]c3ccccc23)[nH]c2ccccc12
parasite load remaining [1]: 33.5% (inactive) | viability [1]: 168% | inhibition [2]: 0% (inactive) | fluorescence ratio (interference) [3]: 1 (inactive) | remaining activity [4]: 116% (inactive) | fold change [9, 18]: 1.02 (inactive) and 0.941 (inactive) and 1.27 (inactive) | fold change [9, 19]: 0.96 and 0.857 and 0.731 | cell count [9, 20]: 1220 and 814 and 1460 | cell count [9, 21]: 1200 and 866 and 1140 | z-score [10]: -1.48 (inactive) and -0.805 (inactive)
